Laboratory results: PubChem BioAssay
Calls of active or inactive are those of the source.

How the values were obtained:
[1] = test system: PRMT1 (protein arginine N-methyltransferase 1); assay: small molecules binding arginine methyltransferase PRMT1 – biochemical, small-molecule microarray, 635 nm fluorescence, primary screen (AID 1088); conditions: higher = more signal;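 note: binding of Prmt1 protein to compounds spotted on small-molecule microarray slides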
[2] = growth effects on S. cerevisiae YJM789 – YJM789 clinical isolate, OD600, 24 h, basal, primary screen (AID 1089); conditions: higher = more signal, called active from +8 up or from −8 down;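 note: growth of clinical yeast isolate S. cerevisiae YJM 789 seeded 1000 cells per well; test concentration not given here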
[3] = S. pombe growth modifiers, basal conditions – strain 972, OD600, 24 h, no modulator, primary screen (AID 1090);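 note: basal condition with compound alone and no growth modifier present; test concentration not given here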; conditions: S. pombe 972 growth, higher = more signal, called active from +8 up or from −8 down
[4] = budding yeast growth modifiers under rapamycin – strain BY4716, OD600, 96 h, primary screen (AID 1091); note: test concentration not given here; conditions: S. cerevisiae BY4716 + rapamycin, higher = more signal, called active from +8 up or from −8 down
[5] = biological target: Torsin-1A-interacting protein 2 (Homo sapiens) (UniProt Q8NFQ8); assay: small molecules binding lysate-expressed LULL1 – cell lysate, human LULL1 lysate, 635/667 nm fluorescence, primary screen (AID 1092); conditions: small-molecule microarray, hLULL1 lysate binding, 635 nm fluorescence; higher = more signal;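 note: probe is lysate of COS7 cells overexpressing human LULL1; score merges per-feature 667 nm fluorescence with signal-to-noise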
Torsin-1A-interacting protein 2 (Homo sapiens), sequence (Q8NFQ8 whole entry, looked up): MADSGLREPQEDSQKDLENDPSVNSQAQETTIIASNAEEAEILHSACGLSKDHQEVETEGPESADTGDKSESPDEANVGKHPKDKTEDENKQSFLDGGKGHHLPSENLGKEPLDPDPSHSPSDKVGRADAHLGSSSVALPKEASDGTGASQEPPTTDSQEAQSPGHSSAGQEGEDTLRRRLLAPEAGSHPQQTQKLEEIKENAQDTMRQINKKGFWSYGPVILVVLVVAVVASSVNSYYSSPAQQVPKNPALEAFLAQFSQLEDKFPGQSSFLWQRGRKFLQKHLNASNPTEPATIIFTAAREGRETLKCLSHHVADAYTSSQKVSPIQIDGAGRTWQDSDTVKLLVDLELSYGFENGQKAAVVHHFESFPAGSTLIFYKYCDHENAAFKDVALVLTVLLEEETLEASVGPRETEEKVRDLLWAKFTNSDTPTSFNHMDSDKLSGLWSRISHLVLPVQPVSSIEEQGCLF

[6] = optical density change of DRC41 E. coli – strain DRC41, OD650, 24 h, E. coli filamentation project, primary screen (AID 1093);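 note: MC1000 strain lacking acrAB efflux and sulA so SOS filamentation is blocked; test concentration not given here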; conditions: E. coli DRC41 growth, higher = more signal, called active from +8 up or from −8 down
[7] = probe aLefty2 binding to arrayed compounds – biochemical, biotinylated probe, 635/667 nm fluorescence, primary screen (AID 1094); conditions: small-molecule microarray, higher = more signal;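 note: score merges spot fluorescence near 667 nm with spot signal-to-noise ratio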
[8] = test system: Noggin (protein binding on small-molecule microarray); assay: small molecules binding Noggin protein – biochemical, 635/667 nm fluorescence, primary screen (AID 1095); conditions: 635 nm fluorescence, higher = more signal;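 note: score merges 667 nm feature fluorescence with signal to noise over triplicate slides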
[9] = biological target: Neurogenic locus notch homolog protein 3 (Homo sapiens) (UniProt Q9UM47); assay: small molecules binding NOTCH3 protein – biochemical, 635/667 nm fluorescence, primary screen (AID 1096); conditions: small-molecule microarray, 635 nm fluorescence, higher = more signal
Neurogenic locus notch homolog protein 3 (Homo sapiens), sequence (Q9UM47 whole entry, looked up): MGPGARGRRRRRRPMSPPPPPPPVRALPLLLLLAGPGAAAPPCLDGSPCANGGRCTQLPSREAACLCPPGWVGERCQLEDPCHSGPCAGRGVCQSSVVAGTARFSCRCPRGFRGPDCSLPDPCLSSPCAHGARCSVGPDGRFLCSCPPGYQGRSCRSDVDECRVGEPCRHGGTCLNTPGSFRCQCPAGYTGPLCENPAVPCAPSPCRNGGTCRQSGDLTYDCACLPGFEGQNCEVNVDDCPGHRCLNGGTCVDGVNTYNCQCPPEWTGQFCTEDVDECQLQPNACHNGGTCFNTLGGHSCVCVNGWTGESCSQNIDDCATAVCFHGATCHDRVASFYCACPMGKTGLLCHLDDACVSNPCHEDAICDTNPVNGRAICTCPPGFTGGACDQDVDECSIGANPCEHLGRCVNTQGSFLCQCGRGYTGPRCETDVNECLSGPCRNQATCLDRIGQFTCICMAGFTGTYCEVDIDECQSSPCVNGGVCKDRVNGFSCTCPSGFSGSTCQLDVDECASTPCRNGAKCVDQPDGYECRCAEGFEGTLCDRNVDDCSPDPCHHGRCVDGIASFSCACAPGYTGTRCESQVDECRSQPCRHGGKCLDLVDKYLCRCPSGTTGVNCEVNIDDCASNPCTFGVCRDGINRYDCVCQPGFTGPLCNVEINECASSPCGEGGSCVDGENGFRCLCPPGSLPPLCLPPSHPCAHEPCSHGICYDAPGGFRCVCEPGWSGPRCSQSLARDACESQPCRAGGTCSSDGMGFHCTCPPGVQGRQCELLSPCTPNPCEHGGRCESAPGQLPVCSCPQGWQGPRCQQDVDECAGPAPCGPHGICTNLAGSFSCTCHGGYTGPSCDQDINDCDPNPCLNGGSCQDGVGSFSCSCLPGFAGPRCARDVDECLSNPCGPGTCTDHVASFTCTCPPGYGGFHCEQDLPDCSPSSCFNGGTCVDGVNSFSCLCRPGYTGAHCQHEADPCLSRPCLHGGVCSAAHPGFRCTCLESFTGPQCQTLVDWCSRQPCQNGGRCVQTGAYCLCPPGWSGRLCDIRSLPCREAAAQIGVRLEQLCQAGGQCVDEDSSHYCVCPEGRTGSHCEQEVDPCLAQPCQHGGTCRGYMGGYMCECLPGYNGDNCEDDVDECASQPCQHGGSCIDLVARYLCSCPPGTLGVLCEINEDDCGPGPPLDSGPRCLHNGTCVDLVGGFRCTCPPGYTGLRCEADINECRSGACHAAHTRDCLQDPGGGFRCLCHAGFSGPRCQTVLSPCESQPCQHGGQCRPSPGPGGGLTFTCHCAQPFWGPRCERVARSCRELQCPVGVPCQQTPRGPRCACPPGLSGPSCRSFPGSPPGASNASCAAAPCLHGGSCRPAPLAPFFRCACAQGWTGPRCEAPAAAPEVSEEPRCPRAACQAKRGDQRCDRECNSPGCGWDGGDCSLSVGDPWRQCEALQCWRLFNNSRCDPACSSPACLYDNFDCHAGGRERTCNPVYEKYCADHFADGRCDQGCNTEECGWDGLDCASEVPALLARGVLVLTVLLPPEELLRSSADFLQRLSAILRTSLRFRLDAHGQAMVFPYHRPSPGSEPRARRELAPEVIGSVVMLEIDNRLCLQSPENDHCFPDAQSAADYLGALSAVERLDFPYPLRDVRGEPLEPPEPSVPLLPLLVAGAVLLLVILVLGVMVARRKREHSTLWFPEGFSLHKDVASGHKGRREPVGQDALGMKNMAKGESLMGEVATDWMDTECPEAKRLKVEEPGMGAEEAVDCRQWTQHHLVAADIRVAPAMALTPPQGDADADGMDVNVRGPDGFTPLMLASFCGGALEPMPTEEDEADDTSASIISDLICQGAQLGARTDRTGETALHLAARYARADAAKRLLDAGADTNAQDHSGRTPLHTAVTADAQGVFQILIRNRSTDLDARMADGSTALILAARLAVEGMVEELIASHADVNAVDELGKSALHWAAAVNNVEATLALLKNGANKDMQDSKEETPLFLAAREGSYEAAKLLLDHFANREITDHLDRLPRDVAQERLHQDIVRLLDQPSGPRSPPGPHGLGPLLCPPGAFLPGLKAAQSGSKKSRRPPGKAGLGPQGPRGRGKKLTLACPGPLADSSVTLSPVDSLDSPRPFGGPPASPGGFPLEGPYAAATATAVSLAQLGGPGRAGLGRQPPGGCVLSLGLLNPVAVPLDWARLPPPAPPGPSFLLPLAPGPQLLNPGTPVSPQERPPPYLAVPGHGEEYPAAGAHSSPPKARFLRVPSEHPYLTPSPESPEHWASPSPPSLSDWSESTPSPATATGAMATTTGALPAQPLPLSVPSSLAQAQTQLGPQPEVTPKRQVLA

[10] = probe aEGFR binding to arrayed compounds – biochemical, biotinylated probe, 635/667 nm fluorescence, primary screen (AID 1097); conditions: small-molecule microarray, higher = more signal;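 note: probe is a biotinylated anti-EGFR antibody binding compounds printed on slides; score combines fluorescence near 667 nm and signal to noise of each spot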
[11] = test system: Plasmodium falciparum Sir2 (PF13_0152, Sir2A); assay: Plasmodium falciparum Sir2A binding compounds – biochemical, small-molecule microarray, 635 nm fluorescence, primary screen (AID 1098); conditions: fluorescence 635 nm, higher = more signal;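 note: score merges spot fluorescence intensity with its signal-to-noise ratio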
[12] = probe aDKK1 binding to arrayed compounds – biochemical, biotinylated probe, 635/667 nm fluorescence, primary screen (AID 1099); conditions: small-molecule microarray, higher = more signal;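 note: score merges 667nm spot fluorescence with signal to noise across triplicate slides; reference of the scale not given here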
[13] = probe aCHRDL2 binding to arrayed compounds – biochemical, biotinylated probe, 635/667 nm fluorescence, primary screen (AID 1100); conditions: small-molecule microarray, higher = more signal
[14] = change in splice reporter luminescence, either direction, cell-based, HEK293, spliceosome inhibition project, primary screen (AID 1101); conditions: HEK293 splicing luciferase reporter, 24 h, higher = more signal, called active from +8 up or from −8 down;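 note: HEK293 cells carrying a splicing-competent luciferase reporter gene; test concentration not given here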
[15] = biological target: Fibroblast growth factor 10 (Homo sapiens) (UniProt O15520); assay: compounds binding fibroblast growth factor 10 – biochemical, small-molecule microarray, 635 nm fluorescence, primary screen (AID 1102); conditions: FGF10 binding, fluorescence 635 nm, higher = more signal
Fibroblast growth factor 10 (Homo sapiens), sequence (O15520 whole entry, looked up): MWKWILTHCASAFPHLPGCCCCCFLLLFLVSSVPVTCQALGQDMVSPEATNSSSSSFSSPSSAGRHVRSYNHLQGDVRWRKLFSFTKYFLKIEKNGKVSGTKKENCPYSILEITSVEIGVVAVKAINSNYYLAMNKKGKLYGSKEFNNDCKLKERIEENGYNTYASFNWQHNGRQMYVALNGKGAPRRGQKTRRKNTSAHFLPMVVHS

[16] = test system: glycogen synthase kinase-3 (GSK3A per assay name; protocol says GSK3B); assay: compounds binding glycogen synthase kinase-3 – biochemical, small-molecule microarray, 635 nm fluorescence, GSK3A, primary screen (AID 1103); conditions: fluorescence 635 nm, higher = more signal; note: the record names both GSK3A and GSK3B
[17] = biological target: Epidermal growth factor receptor (Homo sapiens) (UniProt P00533); assay: compounds binding epidermal growth factor receptor – biochemical, small-molecule microarray, 635 nm fluorescence, primary screen (AID 1104); conditions: EGFR binding, higher = more signal;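 note: score merges 667 nm emission intensity with spot signal to noise over triplicate slides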
Epidermal growth factor receptor (Homo sapiens), sequence (P00533 whole entry, looked up): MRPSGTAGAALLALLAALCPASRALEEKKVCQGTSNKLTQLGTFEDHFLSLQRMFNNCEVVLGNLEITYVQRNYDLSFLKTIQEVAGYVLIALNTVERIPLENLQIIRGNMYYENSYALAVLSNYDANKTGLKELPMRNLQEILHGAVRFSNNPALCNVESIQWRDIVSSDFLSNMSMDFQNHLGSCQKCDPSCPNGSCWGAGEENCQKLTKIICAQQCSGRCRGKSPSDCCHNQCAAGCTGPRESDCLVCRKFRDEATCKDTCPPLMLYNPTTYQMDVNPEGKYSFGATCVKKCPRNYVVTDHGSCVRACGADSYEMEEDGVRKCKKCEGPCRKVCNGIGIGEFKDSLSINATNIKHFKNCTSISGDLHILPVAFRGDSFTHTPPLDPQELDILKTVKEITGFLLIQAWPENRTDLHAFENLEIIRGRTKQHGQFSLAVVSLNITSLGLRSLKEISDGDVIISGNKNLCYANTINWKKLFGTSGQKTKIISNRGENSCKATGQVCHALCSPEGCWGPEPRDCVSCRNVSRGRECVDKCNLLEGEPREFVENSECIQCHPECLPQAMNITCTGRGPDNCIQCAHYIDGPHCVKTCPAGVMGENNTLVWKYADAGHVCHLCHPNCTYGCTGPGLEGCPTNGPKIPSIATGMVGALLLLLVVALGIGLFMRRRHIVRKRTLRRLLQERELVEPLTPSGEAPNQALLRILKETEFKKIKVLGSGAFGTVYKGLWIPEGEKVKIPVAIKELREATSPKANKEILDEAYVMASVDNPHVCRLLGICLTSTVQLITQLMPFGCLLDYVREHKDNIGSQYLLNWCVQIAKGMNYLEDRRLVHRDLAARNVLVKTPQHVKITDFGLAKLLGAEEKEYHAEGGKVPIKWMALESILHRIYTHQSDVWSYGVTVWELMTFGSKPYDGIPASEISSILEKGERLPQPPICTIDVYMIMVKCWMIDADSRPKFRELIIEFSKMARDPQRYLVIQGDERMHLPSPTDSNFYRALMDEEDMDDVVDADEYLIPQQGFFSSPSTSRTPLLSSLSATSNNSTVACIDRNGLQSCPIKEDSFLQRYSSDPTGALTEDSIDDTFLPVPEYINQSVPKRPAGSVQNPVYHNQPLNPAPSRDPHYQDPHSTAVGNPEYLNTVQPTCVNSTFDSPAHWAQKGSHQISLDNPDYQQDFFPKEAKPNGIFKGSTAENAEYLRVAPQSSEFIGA

[18] = biological target: Follistatin-related protein 3 (Homo sapiens) (UniProt O95633); assay: compounds binding follistatin-related protein 3 – biochemical, small-molecule microarray, 635 nm fluorescence, primary screen (AID 1105); conditions: FSTL3 binding, higher = more signal;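 note: score merges emission near 667 nm and signal to noise per printed spot across three slides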
Follistatin-related protein 3 (Homo sapiens), sequence (O95633 whole entry, looked up): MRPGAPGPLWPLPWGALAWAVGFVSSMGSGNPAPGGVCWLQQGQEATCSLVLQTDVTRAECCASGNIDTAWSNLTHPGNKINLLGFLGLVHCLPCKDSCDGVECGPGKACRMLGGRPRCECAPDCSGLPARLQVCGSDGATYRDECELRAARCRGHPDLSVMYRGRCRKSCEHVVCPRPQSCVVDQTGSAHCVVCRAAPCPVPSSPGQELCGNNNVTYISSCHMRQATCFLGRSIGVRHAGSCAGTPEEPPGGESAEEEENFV

[19] = biological target: Dickkopf-related protein 1 (Homo sapiens) (UniProt O94907); assay: small molecules binding DKK1 protein – biochemical, small-molecule microarray, 635 nm fluorescence scan, primary screen (AID 1106); conditions: higher = more signal;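 note: score merges emission near 667 nm with signal to noise over three replicate slides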
Dickkopf-related protein 1 (Homo sapiens), sequence (O94907 whole entry, looked up): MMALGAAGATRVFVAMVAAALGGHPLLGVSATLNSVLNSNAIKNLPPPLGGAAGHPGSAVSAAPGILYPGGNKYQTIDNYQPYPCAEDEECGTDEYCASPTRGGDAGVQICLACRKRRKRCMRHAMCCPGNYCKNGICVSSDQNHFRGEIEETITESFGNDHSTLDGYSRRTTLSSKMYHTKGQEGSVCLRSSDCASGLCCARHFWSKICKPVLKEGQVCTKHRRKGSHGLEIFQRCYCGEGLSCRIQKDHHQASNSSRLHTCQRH

[20] = test system: Inhibin beta A chain (activin A); assay: small molecules binding activin A – biochemical, small-molecule microarray, 635 nm fluorescence scan, primary screen (AID 1107); conditions: INHBA, higher = more signal;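 note: mouse activin A protein probed at 4.33 µg/mL on printed slides; score merges bound-protein fluorescence near 667 nm with spot signal-to-noise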

| SMILES | composite z-score [1] | z-score [2] | z-score [3] | z-score [4] | composite z-score [5] | z-score [6] | composite z-score [7] | composite z-score [8] | composite z-score [9] | composite z-score [10] | composite z-score [11] | composite z-score [12] | composite z-score [13] | z-score [14] | composite z-score [15] | composite z-score [16] | composite z-score [17] | composite z-score [18] | composite z-score [19] | composite z-score [20] |
| --- | --- | --- | --- | --- | --- | --- | --- | --- | --- | --- | --- | --- | --- | --- | --- | --- | --- | --- | --- | --- |
| O=C(NN=C1C[C@@H](O)[C@@H](O)[C@@H]2[C@@H]3C(=O)N(c4ccc(F)cc4F)C(=O)[C@@H]3CC[C@H]12)OCc1ccccc1 | 0.695 | -0.0025 (inactive) | -2.08 (inactive) | -1.69 (inactive) | 1.88 | 0.782 (inactive) | -0.0309 | 0.128 | 0.827 | 0.0443 | 0.705 | 0.052 | 0.793 | 0.267 (inactive) | 0.379 | 0.131 | -0.0295 | 0.385 | -0.118 | 0.0132 |
| CCOC(=O)[C@H](Cc1ccccc1)NC(=O)CCC1CC(OC(=O)NCc2ccc3c(c2)OCO3)CC2(CCCC(COC(=O)NCCCN3CCCC3=O)O2)O1 (stereo not given in full) | 1.55 | -0.395 (inactive) | 0.0418 (inactive) | -0.0655 (inactive) | 2.08 | 0.187 (inactive) | -0.117 | 0.579 | 1 | -0.02 | 0.465 | -0.505 | -0.431 | -0.199 (inactive) | 0.573 | 0.852 | 0.494 | 0.645 | 0.543 | 0.312 |
| COc1ccc(COC(=O)NN=C2C[C@@H](O)[C@@H](O)[C@@H]3[C@@H]4C(=O)N(Cc5ccccc5)C(=O)[C@@H]4CC[C@@H]23)cc1 | 0.166 | 0.712 (inactive) | 0.304 (inactive) | -0.0766 (inactive) | 0.105 | 0.555 (inactive) | -0.0873 | 0.123 | 0.724 | -0.0868 | 0.0233 | -0.12 | -0.249 | -0.221 (inactive) | 0.193 | 0.256 | 0.375 | 0.253 | 0.227 | -0.0039 |
| CON=C(C)CCN1CCc2nc(-c3ccccc3)c(-c3ccccc3)cc2C1 | 0.0214 | -1.08 (inactive) | -17.2 (active) | -3.67 (inactive) | -0.919 | 1.69 (inactive) | -0.0699 | 0.107 | 0.556 | -0.158 | 0.689 | -0.104 | 0.173 | -0.316 (inactive) | -0.0075 | -0.478 | 0.629 | 0.272 | 0.468 | 1.25 |
| COC(=O)[C@H](C)NC(=O)CCC1CC(OC(=O)NCc2cccc3ccccc23)CC2(CCCC(COC(=O)NCCc3ccccc3OC)O2)O1 (stereo not given in full) | 1.37 | 0.502 (inactive) | 1.02 (inactive) | 2.03 (inactive) | 2.38 | 0.476 (inactive) | -0.0179 | 1.14 | 0.817 | 0.0066 | 0.906 | -0.0471 | -0.433 | -0.105 (inactive) | 1.23 | 1.12 | 0.454 | 1.25 | 0.686 | -0.267 |
| COc1ccc(COC(=O)NN=C2C[C@@H](O)[C@@H](O)[C@@H]3[C@@H]4C(=O)N(C[C@@H]5CCCO5)C(=O)[C@@H]4CC[C@@H]23)cc1 | 0.674 | 0.137 (inactive) | 0.467 (inactive) | -0.389 (inactive) | 0.486 | 0.859 (inactive) | -0.145 | 0.585 | 0.106 | -0.1 | 1.06 | -0.288 | -0.241 | -0.00678 (inactive) | 1.01 | 0.0003 | -0.127 | -0.139 | 0.0237 | 0.203 |
| CCOC(=O)CCN1C(=O)[C@H]2[C@H]3[C@H](O)[C@H](O)CC(=NOCC(C)C)[C@@H]3CC[C@H]2C1=O | 0.868 | -0.535 (inactive) | -0.219 (inactive) | -0.629 (inactive) | -0.953 | -0.127 (inactive) | -0.0956 | 1.39 | -0.321 | 0.163 | 0.816 | -0.823 | -1.74 | 0.66 (inactive) | -0.0809 | 1.06 | 0.406 | 1.04 | 1.78 | 1.28 |
| COC(=O)[C@H](C)NC(=O)CCC1CC(OC(=O)NCCc2ccc(F)cc2)CC2(CCCC(COC(=O)NCC3CCCCC3)O2)O1 (stereo not given in full) | 1.49 | -0.797 (inactive) | -0.781 (inactive) | 0.689 (inactive) | 2.16 | -0.718 (inactive) | -0.139 | 0.883 | 1.06 | 0.0207 | 0.662 | -0.262 | -0.446 | -0.863 (inactive) | 0.938 | 1.23 | 0.501 | 1.08 | 0.678 | 0.0532 |
| CC(CCN1CCCCc2nc(C)c(C)cc21)=NOC[C@@H](O)[C@H]1O[C@@H]2OC(C)(C)O[C@@H]2[C@H]1O | 0.908 | -1.58 (inactive) | 0.186 (inactive) | -0.164 (inactive) | -0.428 | 0.579 (inactive) | -0.225 | 1.07 | 0.218 | -0.0179 | 0.577 | -0.32 | -1.02 | 0.595 (inactive) | 0.313 | 0.397 | 0.774 | 0.718 | 0.874 | -0.0196 |
| CC(C)=CCCC(C)=CCON=C1C[C@@H](O)[C@@H](O)[C@@H]2[C@@H]3C(=O)N(Cc4ccc5c(c4)OCO5)C(=O)[C@@H]3CC[C@@H]12 | 1.54 | 0.0718 (inactive) | 1.03 (inactive) | -0.864 (inactive) | 2.06 | 0.813 (inactive) | 0.0478 | 0.837 | 0.983 | -0.0432 | 0.769 | -0.268 | -0.451 | 0.0709 (inactive) | 1.01 | 0.579 | 0.696 | 1.03 | 0.915 | 1.3 |
